Screens from PubChem.
TGFb inhibitor – qHTS for Inhibitors of TGF-b; HepG2 CAGA-GFP TGF-b/SMAD3 reporter, GFP fluorescence, 18 h; TGF-beta stimulated, 500 pg/mL final; AID 588855, 2011; actives 1.2% (n = 410,000); Potency, µM (doses to about 46.1 µM), usual class: inhibitors; note: nearly all actives have a fitted effect of over 65% in size
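First, reporter cells (HEPG2 CAGA-GFP) rested 2 h at 37 degrees C. Next, compounds were pinned in and TGF-beta added to 500 pg/mL final. After 18 h, GFP was imaged per cell and summed per well.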
IL1B secr inh – qHTS for Inhibitors of Inflammasome Signaling: IL-1-beta AlphaLISA Primary Screen; THP-1 LPS/ATP IL-1B secretion, AlphaLISA, 16 h; hits give low values; activity change, % at 57.5 µM; actives 4.7% (n = 360,000); in the data active = activity change below about -50%; inconclusive = mostly about -30% to -49%
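Secreted IL-1B measured by AlphaLISA bead assay after 16 h compound exposure of THP-1 cells; compounds (final up to 57.5 uM) added 1 h before LPS (250 ng/mL) and ATP (1.25 mM) stimulation; lower signal means less secretion.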
S-ASM inh – Inhibitors of Secretory Acid Sphingomyelinase (S-ASM): qHTS; placental ASM, HMU-PC fluorogenic substrate, 60 min; Potency, µM (series often up to 57.5 µM), hits mostly inhibitors; actives 0.006% (n = 340,000); AID 504937, 2011
Target sequence (P17405 47-631 limits assumed): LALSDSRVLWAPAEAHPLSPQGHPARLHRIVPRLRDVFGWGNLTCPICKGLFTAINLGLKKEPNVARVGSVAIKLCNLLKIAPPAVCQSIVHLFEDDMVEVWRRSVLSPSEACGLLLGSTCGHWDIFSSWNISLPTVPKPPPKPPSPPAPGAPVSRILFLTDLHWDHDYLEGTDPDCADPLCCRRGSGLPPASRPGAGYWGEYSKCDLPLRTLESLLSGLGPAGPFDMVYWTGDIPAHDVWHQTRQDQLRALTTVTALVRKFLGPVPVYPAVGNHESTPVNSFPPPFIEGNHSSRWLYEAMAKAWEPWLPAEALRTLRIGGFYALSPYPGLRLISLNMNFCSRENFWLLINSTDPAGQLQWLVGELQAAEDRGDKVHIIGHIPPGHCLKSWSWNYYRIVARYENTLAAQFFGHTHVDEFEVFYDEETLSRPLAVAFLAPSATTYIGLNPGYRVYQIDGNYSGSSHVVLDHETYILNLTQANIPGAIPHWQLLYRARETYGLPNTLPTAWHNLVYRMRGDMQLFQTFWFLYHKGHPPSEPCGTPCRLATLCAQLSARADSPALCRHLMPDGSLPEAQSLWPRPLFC
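HMU-PC0 cleavage (9 uM final) by human placental ASM, 60 min at 37 °C following 10 min compound exposure at RT; stopped at pH 10, fluorescence Ex 386/Em 447 nm.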
TDP1 cell noCPT – qHTS for Inhibitors of human tyrosyl-DNA phosphodiesterase 1 (TDP1): qHTS in cells in absence of CPT | DT40 Tdp1-/- hTDP1 cells, no CPT, ATP luminescence, 48 h | Potency, µM (series often up to 46.2 µM), hits mostly inhibitors | actives 15% (n = 420,000); note: nearly all actives have a fitted effect of over 55% in size
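Luminescent ATP content (CellTiter-Glo) served as the growth readout. Knockout chicken DT40 cells expressing human TDP1 were exposed to compounds without camptothecin for a minimum 48 hr at 37 °C.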
TDP1 cell CPT – qHTS for Inhibitors of human tyrosyl-DNA phosphodiesterase 1 (TDP1): qHTS in cells in presence of CPT; chicken DT40 Tdp1-/-;hTDP1 cells + 20 nM CPT, ATP luminescence, 48 h; Potency, µM (top dose mostly 46.2 µM), most hits filed as inhibitors; actives 12% (n = 420,000); AID 686979, 2013; note: nearly all actives have a fitted effect of over 55% in size
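Cell growth measured by CellTiter-Glo luminescence after a minimum 48 h, 37 C compound exposure with 20 nM CPT in Tdp1-knockout DT40 cells stably expressing hTDP1, seeded 400/well; qHTS titration format.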
HepG2 viability – qHTS for Inhibitors of TGF-b: Cytotox Counterscreen | HepG2 CAGA-GFP viability, ATP luminescence, 18 h | Potency, µM (titrated, usually from 46.1 µM), most hits filed as cytotoxic | actives 0.76% (n = 410,000) | AID 588856, 2011
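HepG2 CAGA-GFP cells (1000/well, DMEM with 1% FBS) received compound, then TGF-beta at 500 pg/mL final, and were incubated 18 hours at 37 degrees C. Viability was read by CellTiter-Glo luminescence. Media-only wells were set as complete cell-killing and DMSO as no toxicity.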
Hits are given with their value; n = inactive; u = inconclusive; x = no result given. The list is not random: actives were taken first. Their share in the collection is about 19%. Unless noted, calls come from the whole dose curve; as a rule, active = well fitted curve in the direction sought with a large enough effect; inconclusive = small, poorly fitted or top-dose-only effect, or another doubt; inactive = no such curve, though single readings can be large; an effect the other way counts as inactive or inconclusive.

SMILES	TGFb inhibitor	IL1B secr inh	S-ASM inh	TDP1 cell noCPT	TDP1 cell CPT	HepG2 viability
Cc1ccc(NC(=O)CNc2cccc(Br)c2)cc1S(=O)(=O)N1CCOCC1	u	-52	n	16µM	u	n
O=C(CSc1nc2c(oc3ccccc32)c(=O)n1-c1ccccc1)Nc1ccccc1F	n	x	x	u	u	n
N[C@@H](CO)c1cn([C@@H](Cc2cc3ccccc3[nH]2)C(=O)N2CCNCC2)nn1	n	n	n	n	n	n
O=C(CN1CCN(C(c2ccccc2)c2ccccc2)CC1)N1CCOCC1	n	n	n	n	n	n
O=C(COc1ccc(Cl)cc1)N1CCN(c2ccc([N+](=O)[O-])c(N3CCCCC3)c2)CC1	n	n	n	u	u	n
COc1ccc(-c2nc3ccccc3s2)cc1NC(=O)COc1ccc(C)cc1	n	x	x	x	x	n
Cc1cc(C)c(NC(=O)Cn2c(=O)n(CCC(C)C)c(=O)c3cccnc32)c(C)c1	n	x	x	u	u	n
COc1cc(/C=C/C(=O)OCC(=O)NC(=O)NC(C)C)ccc1OCC#N	n	n	n	u	n	n
CCN1CCc2nc3sc(C(=O)c4ccccc4)c(N)c3cc2C1	n	x	x	3.7µM	2.6µM	n
CCOC(=O)Cn1c(S(=O)(=O)Cc2ccccc2)nc2ccccc21	u	n	n	u	n	n
COc1ccc(-n2c(NNC(C)=O)nc3sc4c(c3c2=O)CCCC4)cc1	n	n	n	4.1µM	3.3µM	n
OCC[n+]1ccc(/C=C/c2c[nH]c3ccccc23)cc1	n	n	n	5.8µM	6.5µM	n
C=CCC1(CC=C)CCCN1C(=O)c1cc(COc2ccccc2SC)on1	n	n	n	20.6µM	u	n
COc1ccc(CNC(=O)CN(C(=O)c2csnn2)c2ccc(C(C)=O)cc2)cc1	n	n	n	n	n	n
COc1ccc(Cl)cc1NC(=O)N1CCC2(CC1)Oc1ccccc1C(=O)N2Cc1ccc(F)cc1	n	x	x	u	u	n
COc1cc2c(cc1OC)-c1cc(Nc3ccc(N(C)C)cc3)nc(=O)n1CC2	n	-58	n	u	n	n
COc1ccc(C(=O)NC(C(=O)N2CCN(C/C=C/c3ccccc3)CC2)C(C)C)cc1 (stereo unspecified)	n	n	x	u	18.4µM	n
CCC/C(O)=C1\C(=O)CC(C)(C)CC1=Nc1ccc(OC)cc1OC	n	n	n	2.1µM	2.9µM	n
CC1(C)Oc2ccc3ccc(=O)oc3c2/C(=C/NNC(N)=O)C1=O	n	n	n	u	n	n
CCOc1ccc(NC(=S)N2CCC(c3nc4ccccc4[nH]3)CC2)cc1	n	n	n	n	n	n
CCOC(=O)Nc1ccc2c(c1)C(=NO)c1ccccc1-2	n	-75.2	n	20.6µM	18.4µM	n
Cc1ccc2c(=O)c(C(=O)c3cccc(Cl)c3)cn(CC(=O)NC3CCCCC3)c2n1	n	x	x	n	n	n
Cc1cc(Cl)ccc1OC(C)C(=O)Nc1ccccc1N1CCOCC1 (stereo unspecified)	n	-58	n	u	u	n
Cc1noc(C)c1-c1ccc(C(=O)NC2CCCCC2)c2occc12	n	n	x	15µM	16µM	n
CC1=C(C)CS(=O)N(S(=O)(=O)c2ccc(Cl)cc2)C1 (stereo unspecified)	u	-92.8	n	2.31µM	3.66µM	n
SMILES	TGFb inhibitor	IL1B secr inh	S-ASM inh	TDP1 cell noCPT	TDP1 cell CPT	HepG2 viability
CC(C)(CO)CNc1ccn2nccc2n1	n	-79	x	u	13µM	n
COc1ccc(NC(=O)c2cc3c(COC(C)=O)cnc(C)c3oc2=Nc2cccc(C(=O)O)c2)c(OC)c1	n	n	n	26µM	n	n
COc1cc(C2C=C(Nc3ccccc3)C(=O)N2c2ccccc2)ccc1O (stereo unspecified)	n	u	x	u	u	n
c1ccc2c(N3CCCCC3)nc(N3CCCCC3)nc2c1	u	n	n	u	18.4µM	n
c1cncc(CNc2ncnc3ccc(-c4cccnc4)cc23)c1	n	x	n	11.6µM	0.0065µM	n
O=S(=O)(c1cccc(Br)c1)N1CCN(c2ccnc3cc(Cl)ccc23)CC1	u	n	n	20.6µM	u	n
CC(C)(C)OC(=O)CC12CCCCC1NC(=O)O2 (stereo unspecified)	n	n	n	n	n	n
COc1ccc(C(CNC(=O)c2cccc([N+](=O)[O-])c2)N2CCOCC2)cc1 (stereo unspecified)	n	x	x	u	u	n
Cc1ccc2c(c1)/C(=C/c1ccc(F)cc1)C(=O)N2	u	-75	n	21µM	u	10µM
Cc1ccc(C(=O)Nc2ccc(N3CCN(C)CC3)cc2)cc1C	n	n	n	n	n	n
COc1ccc(CNC(=O)c2cc3sccc3n2C)cc1	x	x	x	n	n	n
CCOc1ccc(S(=O)(=O)NCc2cccnc2)cc1C	n	n	n	n	n	n
CCc1nnc(NC(=O)CSc2nc(-c3ccccc3)cc(-c3ccc(OC)cc3)c2C#N)s1	n	n	n	21µM	23µM	n
Cc1ccc(S(=O)(=O)NC(=O)NCC2CCN(S(=O)(=O)c3ccccc3)CC2)cc1	n	n	n	n	n	n
COC(=O)C1=C(CCc2ccccc2)NC(=O)NC1c1ccc(C#N)cc1 (stereo unspecified)	n	n	n	n	n	n
CCCN(CCC)CCNC(=O)c1cc(-c2ccc(Br)s2)nc2ccccc12	n	x	x	u	18µM	n
CCN1C(=NCc2ccco2)N[C@@H](c2cccc(F)c2)C(C(=O)OC)=C1C	n	n	n	n	n	n
CCCCCCC1(C)NC(c2ccc3c(c2)OCO3)=CC(c2cc(Br)ccc2O)N1 (stereo unspecified)	u	x	x	x	x	n
CCOc1ccc(CCNC(=O)c2nnc(Cc3cc(OC)c(OC)c(OC)c3)o2)cc1OCC	n	x	x	u	20.6µM	n
CCC(=O)N1c2ccc(S(=O)(=O)N3CCN(c4ccccc4)CC3)cc2CC1C (stereo unspecified)	u	x	x	u	u	n
